Data taken from PubChem BioAssay (NCATS).
Records with an inconclusive call do not appear. Where a call stands in place of a potency, no number is given. Activity calls are given as the source filed them. The call rests on the fitted dose curve; tested in HEK293 reporter line.

assay: qHTS for Inhibitors of the Functional Ribonucleoprotein Complex (vRNP) of Lassa (LASV) Arenavirus: LASV Primary Screen - GLuc reporter signal (AID 1347082); conditions: LASV minigenome vRNP, Gaussia luciferase reporter; series mostly up to 57.5 µM; activity change, negative = inhibition: at the top concentration; further: nearly all actives have a fitted effect of over 60% in size

| Structure (SMILES) | Potency | activity change, negative = inhibition |
| --- | --- | --- |
| C[C@](N)(Cc1ccc(O)c(O)c1)C(=O)O | inactive | – |
| CCC1(c2ccccc2)C(=O)NCNC1=O | inactive | – |
| COc1ccccc1OCC(O)COC(N)=O (stereo not drawn) | inactive | – |
| CC[C@@]1(c2ccccc2)NC(=O)N(C)C1=O | – | -18.1% (inactive) |

assay: qHTS for Inhibitors of the Functional Ribonucleoprotein Complex (vRNP) of Lassa (LASV) Arenavirus: Viability assay - alamar blue signal for LASV Primary Screen (AID 1347083); conditions: cell viability, alamar blue fluorescence (LASV minigenome counter-screen); series mostly up to 57.5 µM; activity change, negative = reduced viability: at the top concentration; further: nearly all actives have a fitted effect of over 80% in size; further: potency means the concentration at half of the fitted maximal effect

| Structure (SMILES) | activity change, negative = reduced viability | Potency |
| --- | --- | --- |
| CC(=O)O[C@@]12CO[C@@H]1C[C@H](O)[C@@]1(C)C(=O)[C@H](O)C3=C(C)[C@@H](OC(=O)[C@H](O)[C@@H](NC(=O)OC(C)(C)C)c4ccccc4)C[C@@](O)([C@@H](OC(=O)c4ccccc4)[C@H]21)C3(C)C | -91% (inactive) | – |
| Cc1ccc(O)c([C@H](CCN(C(C)C)C(C)C)c2ccccc2)c1 | -11% (inactive) | – |
| COc1cc2c(c(OC)c1OC)-c1ccc(OC)c(=O)cc1[C@@H](NC(C)=O)CC2 | – | inactive |
| COc1cc2ncnc(Nc3ccc(F)c(Cl)c3)c2cc1OCCCN1CCOCC1 | – | 2220 nM (active) |
| COC(=O)Nc1nc2ccc(C(=O)c3cccs3)cc2[nH]1 | – | 54.4 nM (active) |
| CC(C)Oc1ccc2c(=O)c(-c3ccccc3)coc2c1 | – | inactive |
| CCCN[C@H]1CCc2nc(N)sc2C1 | – | inactive |
| CN(C)C(=O)C(CCN1CCC(O)(c2ccc(Cl)cc2)CC1)(c1ccccc1)c1ccccc1 | -74.4% (inactive) | – |
| C[n+]1ccccc1/C=N/O | 2.02% (inactive) | – |
| Cc1ccnc2c1NC(=O)c1cccnc1N2C1CC1 | -1.89% (inactive) | – |
| COc1ccc(OC)c(C(O)CNC(=O)CN)c1 (stereo not drawn) | 7.45% (inactive) | – |
| O=C1NC(c2ccccc2)(c2ccccc2)C(=O)N1COP(=O)(O)O | -1.36% (inactive) | – |
| O=C(OC1C[C@H]2CC[C@@H](C1)[N+]21CCCC1)C(O)(c1ccccc1)c1ccccc1 (stereo partly drawn) | 10.9% (inactive) | – |
| CCCCc1oc2ccc(NS(C)(=O)=O)cc2c1C(=O)c1ccc(OCCCN(CCCC)CCCC)cc1 | -12.9% (inactive) | – |
| O=c1[nH]cc(F)c(=O)[nH]1 | -67.8% (inactive) | – |
| O=C1OCCN1/N=C/c1ccc([N+](=O)[O-])o1 | -19.3% (inactive) | – |
| CCn1cc(C(=O)O)c(=O)c2cc(F)c(N3CCNCC3)cc21 | – | inactive |
| O=C(O)CCNC(=O)c1ccc(N=Nc2ccc(O)c(C(=O)O)c2)cc1 | – | inactive |
| CNCCCN1c2ccccc2CCc2ccccc21 | – | inactive |

| Structure (SMILES) | activity change, negative = reduced viability | Potency |
| --- | --- | --- |
| CCN(CC)CCCC(C)Nc1ccnc2cc(Cl)ccc12 (stereo not drawn) | – | inactive |
| NC(=O)N/N=C/c1ccc([N+](=O)[O-])o1 | – | inactive |
| CC1Cc2ccccc2N1NC(=O)c1ccc(Cl)c(S(N)(=O)=O)c1 (stereo not drawn) | – | inactive |
| CC(C)C(=O)Nc1ccc([N+](=O)[O-])c(C(F)(F)F)c1 | – | inactive |
| Cc1nc2n(c(=O)c1CCN1CCC(c3noc4cc(F)ccc34)CC1)CCC[C@H]2O | 1.64% [at 24.7 µM] (inactive) | – |
| CN(C)CC/C=C1\c2ccccc2COc2ccccc21 | – | inactive |
| CCOC(=O)C1=C(C)NC(C)=C(C(=O)OC)C1c1cccc(Cl)c1Cl (stereo not drawn) | – | inactive |
| O=C1CCc2cc(OCCCCc3nnnn3C3CCCCC3)ccc2N1 | – | inactive |
| O=C(O)COCCN1CCN(C(c2ccccc2)c2ccc(Cl)cc2)CC1 (stereo not drawn) | – | inactive |
| O=c1c(O)c(-c2ccc(O)c(O)c2)oc2cc(O)cc(O)c12 | – | inactive |
| CC[C@]1(O)C[C@H]2CN(CCc3c([nH]c4ccccc34)[C@@](C(=O)OC)(c3cc4c(cc3OC)N(C=O)[C@H]3[C@@](O)(C(=O)OC)[C@H](OC(C)=O)[C@]5(CC)C=CCN6CC[C@]43[C@@H]65)C2)C1 | – | 15.3 nM (active) |
| Cn1cnc2c(F)c(Nc3ccc(Br)cc3Cl)c(C(=O)NOCCO)cc21 | -0.945% (inactive) | – |
| CC(COc1ccccc1)N(CCCl)Cc1ccccc1 (stereo not drawn) | – | inactive |
| O=C1Nc2ccc(Cl)cc2[C@@](C#CC2CC2)(C(F)(F)F)O1 | -17.4% (inactive) | – |
| CNCCC(Oc1ccc(C(F)(F)F)cc1)c1ccccc1 (stereo not drawn) | – | inactive |
| C[C@](N)(Cc1ccc(O)c(O)c1)C(=O)O | 5.28% (inactive) | – |
| CCC1(c2ccccc2)C(=O)NCNC1=O | – | inactive |
| COc1ccccc1OCC(O)COC(N)=O (stereo not drawn) | – | inactive |
| CC[C@@]1(c2ccccc2)NC(=O)N(C)C1=O | -80.8% (inactive) | – |

assay: qHTS for Inhibitors of the Functional Ribonucleoprotein Complex (vRNP) of Lymphocytic Choriomeningitis Arenaviruses (LCMV): Viability assay - alamar blue signal for LCMV Primary Screen (AID 1347085); conditions: alamar blue viability counter-screen, LCMV vRNP screen cells; series mostly up to 57.5 µM; activity change, negative = lower viability: at the top concentration; further: nearly all actives have a fitted effect of over 80% in size; further: potency means the concentration at half of the fitted maximal effect

| Structure (SMILES) | activity change, negative = lower viability | Potency |
| --- | --- | --- |
| CC(=O)O[C@@]12CO[C@@H]1C[C@H](O)[C@@]1(C)C(=O)[C@H](O)C3=C(C)[C@@H](OC(=O)[C@H](O)[C@@H](NC(=O)OC(C)(C)C)c4ccccc4)C[C@@](O)([C@@H](OC(=O)c4ccccc4)[C@H]21)C3(C)C | -85.9% (inactive) | – |
| Cc1ccc(O)c([C@H](CCN(C(C)C)C(C)C)c2ccccc2)c1 | -8.52% (inactive) | – |
| COc1cc2c(c(OC)c1OC)-c1ccc(OC)c(=O)cc1[C@@H](NC(C)=O)CC2 | – | inactive |
| COc1cc2ncnc(Nc3ccc(F)c(Cl)c3)c2cc1OCCCN1CCOCC1 | – | 1110 nM (active) |
| COC(=O)Nc1nc2ccc(C(=O)c3cccs3)cc2[nH]1 | – | 27.3 nM (active) |
| CC(C)Oc1ccc2c(=O)c(-c3ccccc3)coc2c1 | – | inactive |
| CCCN[C@H]1CCc2nc(N)sc2C1 | – | inactive |
| C[n+]1ccccc1/C=N/O | 4.56% (inactive) | – |
| Cc1ccnc2c1NC(=O)c1cccnc1N2C1CC1 | -19.4% (inactive) | – |
| COc1ccc(OC)c(C(O)CNC(=O)CN)c1 (stereo not drawn) | 3.93% (inactive) | – |
| O=C1NC(c2ccccc2)(c2ccccc2)C(=O)N1COP(=O)(O)O | 5.85% (inactive) | – |
| O=C(OC1C[C@H]2CC[C@@H](C1)[N+]21CCCC1)C(O)(c1ccccc1)c1ccccc1 (stereo partly drawn) | 2.92% (inactive) | – |
| CCCCc1oc2ccc(NS(C)(=O)=O)cc2c1C(=O)c1ccc(OCCCN(CCCC)CCCC)cc1 | -0.734% (inactive) | – |
| O=C1OCCN1/N=C/c1ccc([N+](=O)[O-])o1 | -24.9% (inactive) | – |
| CCn1cc(C(=O)O)c(=O)c2cc(F)c(N3CCNCC3)cc21 | – | inactive |
| O=C(O)CCNC(=O)c1ccc(N=Nc2ccc(O)c(C(=O)O)c2)cc1 | – | inactive |
| CNCCCN1c2ccccc2CCc2ccccc21 | – | inactive |
| CCN(CC)CCCC(C)Nc1ccnc2cc(Cl)ccc12 (stereo not drawn) | – | inactive |

| Structure (SMILES) | activity change, negative = lower viability | Potency |
| --- | --- | --- |
| NC(=O)N/N=C/c1ccc([N+](=O)[O-])o1 | – | inactive |
| CC1Cc2ccccc2N1NC(=O)c1ccc(Cl)c(S(N)(=O)=O)c1 (stereo not drawn) | – | inactive |
| CC(C)C(=O)Nc1ccc([N+](=O)[O-])c(C(F)(F)F)c1 | – | inactive |
| Cc1nc2n(c(=O)c1CCN1CCC(c3noc4cc(F)ccc34)CC1)CCC[C@H]2O | -1.96% [at 24.7 µM] (inactive) | – |
| CN(C)CC/C=C1\c2ccccc2COc2ccccc21 | – | inactive |
| CCOC(=O)C1=C(C)NC(C)=C(C(=O)OC)C1c1cccc(Cl)c1Cl (stereo not drawn) | – | inactive |
| O=C1CCc2cc(OCCCCc3nnnn3C3CCCCC3)ccc2N1 | – | inactive |
| O=C(O)COCCN1CCN(C(c2ccccc2)c2ccc(Cl)cc2)CC1 (stereo not drawn) | – | inactive |
| O=c1c(O)c(-c2ccc(O)c(O)c2)oc2cc(O)cc(O)c12 | – | inactive |
| CC[C@]1(O)C[C@H]2CN(CCc3c([nH]c4ccccc34)[C@@](C(=O)OC)(c3cc4c(cc3OC)N(C=O)[C@H]3[C@@](O)(C(=O)OC)[C@H](OC(C)=O)[C@]5(CC)C=CCN6CC[C@]43[C@@H]65)C2)C1 | – | 6.1 nM (active) |
| Cn1cnc2c(F)c(Nc3ccc(Br)cc3Cl)c(C(=O)NOCCO)cc21 | 13.7% (inactive) | – |
| CC(COc1ccccc1)N(CCCl)Cc1ccccc1 (stereo not drawn) | – | inactive |
| O=C1Nc2ccc(Cl)cc2[C@@](C#CC2CC2)(C(F)(F)F)O1 | -12.8% (inactive) | – |
| CNCCC(Oc1ccc(C(F)(F)F)cc1)c1ccccc1 (stereo not drawn) | – | inactive |
| C[C@](N)(Cc1ccc(O)c(O)c1)C(=O)O | – | inactive |
| CCC1(c2ccccc2)C(=O)NCNC1=O | – | inactive |
| COc1ccccc1OCC(O)COC(N)=O (stereo not drawn) | – | inactive |
| CC[C@@]1(c2ccccc2)NC(=O)N(C)C1=O | -96% (inactive) | – |
